# Only some compounds are listed: those with a hit (about 3.3% of all), similar ones and a draw of the others.
# PRMT1 FP inh = PRMT1 methyltransferase inhibitors, primary screen, biochemical, fluorescence polarization; inhibition, % at 2.79 µM; AID 652257, 2013; Protein arginine N-methyltransferase 1 (Homo sapiens), Q99873; recombinant PRMT1, activity-based probe fluorescence polarization; 1.3% of 370,000 active;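 active means inhibition above about 21% made by adding two undisclosed values, limit read from the data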
# Target sequence (Q99873 whole entry, looked up): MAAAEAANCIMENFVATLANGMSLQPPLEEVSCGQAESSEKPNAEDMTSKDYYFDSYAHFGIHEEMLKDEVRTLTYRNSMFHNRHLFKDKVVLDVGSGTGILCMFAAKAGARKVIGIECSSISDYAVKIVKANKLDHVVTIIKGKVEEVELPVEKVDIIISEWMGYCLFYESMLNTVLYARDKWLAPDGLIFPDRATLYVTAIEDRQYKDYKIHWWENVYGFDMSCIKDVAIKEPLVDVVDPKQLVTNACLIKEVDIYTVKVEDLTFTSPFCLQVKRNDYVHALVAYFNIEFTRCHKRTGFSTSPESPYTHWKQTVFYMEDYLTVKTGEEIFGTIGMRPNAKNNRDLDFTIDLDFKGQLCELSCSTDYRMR
# NOD2-RIPK2 inh = NOD2-RIPK2 binding disruptors in cells, primary screen, fluorescence, CHO cells, BLA complementation; inhibition, % at 4.98 µM; 0.38% of 360,000 active; Receptor-interacting serine/threonine-protein kinase 2 (Homo sapiens), O43353; CCF4 ratio; in the data active means inhibition above about 21%
# TLR4 MyD88 comp = inhibitors of TLR4-MyD88 association in cells, primary screen, cell-based, HeLa CL3-4, BLA complementation, FRET ratio; 0.18% of 200,000 active; AID 861, 2007; HeLa CL3-4 TLR4/MyD88 BLA complementation; inhibition, % at 8.4 µM; in the data active means inhibition above about 25%
# ABHD5 PLIN5 PPI = ABHD5-PLIN5 interaction inhibitors, primary screen, cell lysate, split luciferase complementation, luminescence; Split G. princeps luciferase complementation, 4 h; inhibition, % at 4 µM; AID 602281, 2012; 0.78% of 360,000 active;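 active means inhibition above the mean inhibition across every tested compound plus 3 SD, cut at about 22% in these data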
# rCAG RNA binder = binders of r(CAG) RNA repeats, primary screen, biochemical, fluorescence. r(CAG) RNA repeat, TO-PRO-1 dye displacement fluorescence. inhibition, % at 3 µM. 1.3% of 370,000 active;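 active means inhibition above the plate cutoff, the mean of all test compounds on that plate plus 3 SD, cut at about 35% in these data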;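 further: higher means more dye released from RNA so lower well fluorescence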
# TLR9-MyD88 block = inhibitors of TLR9-MyD88 association in cells, primary screen, cell-based, CHO, BLA complementation, fluorescence; Toll-like receptor 9 (Homo sapiens) + Myeloid differentiation primary response protein …; AID 504734, 2011; 0.21% of 340,000 active; CCF4 FRET ratio; inhibition, % at 4.98 µM;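 active means inhibition above the mean over all tested compounds plus 3 SD, cut at about 21% in these data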
# A number is an active result; n = inactive; x = no result given; ! = repeats disagree.
SMILES,PRMT1 FP inh,NOD2-RIPK2 inh,TLR4 MyD88 comp,ABHD5 PLIN5 PPI,rCAG RNA binder,TLR9-MyD88 block
COc1ccc(Cc2c(-c3ccc(F)cc3)nc3cc(C)c(Br)c(C)n23)c(C)c1,n,n,x,n,n,x
Cn1ccnc1SCC(=O)Nc1cccc(S(=O)(=O)N2CCCCC2)c1,n,n,n,n,n,n
CC(C)OC(=O)c1c2nc3ccccc3nc2n2c1[nH]c(=O)c1ccccc12,x,x,n,x,x,x
O=C(O)c1cc(NC(=O)c2ccc(Br)cc2)cc(NC(=O)c2ccc(Br)cc2)c1,n,n,x,n,80,n
C#CCOCCOCCOCCNc1nc(N2CCN(C(=O)CCCCCCCCCCNC(=O)[C@@H](CCSC)n3cc(CCO)nn3)CC2)nc(N2CCN(C(=O)CCCCCCCCCCNC(=O)[C@H]([C@@H](C)CC)n3cc(CCCCN=C(N)N)nn3)CC2)n1,x,30,x,57,x,n
COc1cc(OC)c(OC)cc1/C=C/c1cc(C(F)(F)F)[nH]c(=O)n1,n,n,n,n,n,n
Cc1cc(C)cc(C(=O)OCC(=O)N2CCCCCC2)c1,n,n,x,n,n,n
O=C(NNc1nc2ccccc2s1)Nc1ccc(Cl)c(Cl)c1,23,n,x,n,n,n
CCCCn1c(N)c(N(CCC(C)C)C(=O)c2cc(-c3ccco3)nc3ccccc23)c(=O)[nH]c1=O,22,n,x,n,n,n
Cc1cccc(N2C(=O)CC(Sc3nc(C)cc(C)n3)C2=O)c1 (configuration not stated),n,n,n,n,n,n
O=C1CCCc2oc3c(cc(NS(=O)(=O)c4ccc5c6c(cccc46)C(=O)N5)c4ccccc43)c21,n,n,x,n,46,n
CCCN(C(=O)c1c(CC)noc1C)c1c(N)n(Cc2ccccc2)c(=O)[nH]c1=O,n,n,x,n,n,n
O=C1C(Cl)=C(N2CCOCC2)C(=O)N1c1cccc(Cl)c1,22.1,n,n,n,n,n
Cc1ccc(NC(=O)NNS(=O)(=O)c2ccc(Br)cc2)cc1,n,n,n,n,n,n
O=C(Oc1cc2oc(=O)cc(-c3ccccc3)c2cc1Cl)C1CCCCC1,n,29,n,n,n,n
N=c1cc(C2(O)CCCCC2)n2c(nc3ccccc32)s1,25,n,n,n,n,n
CCNc1ccccc(C(=O)/C=C/c2ccc3c(c2)OCO3)c1=O,26,n,n,n,n,n
O=C(OCc1ccc(F)cc1)c1ccc2c(c1)-c1ccccc1C2=O,n,n,n,n,n,n
O=C(O)COc1ccccc1C(Nc1cccnc1)c1cc(Cl)c2cccnc2c1O (configuration not stated),x,n,n,26,x,x
COc1cccc(Oc2nc(-c3ccncc3)nc3ccccc23)c1,n,n,x,n,n,x
O=C(CC1S/C(=N/N=C/c2ccco2)NC1=O)Nc1cccc(Cl)c1Cl (configuration not stated),22,n,n,n,n,n
Cc1cc(/C=N/NC(=O)c2cccc([N+](=O)[O-])c2)c(C)n1-c1ccccc1,n,n,n,n,n,n
COc1cc(C2CC(=O)c3cnc(NC(=O)c4ccco4)nc3C2)cc(OC)c1OC (configuration not stated),n,n,x,n,n,n
C#CCOCCOCCOCCNc1nc(N2CCN(C(=O)CCCCCCCCCCNC(=O)[C@H]([C@@H](C)CC)n3cc(CCCCCN)nn3)CC2)nc(N2CCN(C(=O)CCCCCCCCCCNC(=O)[C@@H]([C@H](C)O)n3cc(C)nn3)CC2)n1,x,37,x,41,x,n
O=C(Cn1nnc(-c2ccc(N3CCOCC3)cc2)n1)c1ccc(F)cc1,n,x,x,x,n,x
SMILES,PRMT1 FP inh,NOD2-RIPK2 inh,TLR4 MyD88 comp,ABHD5 PLIN5 PPI,rCAG RNA binder,TLR9-MyD88 block
O=C(COc1ccc2c3c(c(=O)oc2c1)CCCC3)NC(Cc1ccc(Cl)cc1)C(=O)O (configuration not stated),n,n,x,n,38,n
Cc1ccc(Cn2nnc3c2-c2ccccc2S(=O)(=O)N(C)C3)cc1,n,x,x,x,n,x
Cc1nn(CC(=O)NC2C(=O)N3C(C(=O)O)=C(CSc4nnnn4C)CSC23)cc1Br (configuration not stated),22,n,n,n,n,n
CCOC(=O)C1=C(C)OC(=CC=Cc2ccccc2)C1=O,n,n,x,n,n,n
Cc1ccc(NC(=S)/C(C#N)=C2/Nc3ccccc3S2)cc1,n,n,x,n,92,n
CN(Cc1c(C(=O)N/N=C/c2c(F)cccc2Cl)nnn1-c1nonc1N)C1CCCCC1,n,n,x,n,n,n
Cc1c2cnn(CC(=O)NCCCN3CC(C)CC(C)C3)c(=O)c2c(C)n1Cc1ccccc1Cl (configuration not stated),n,n,x,n,n,n
CC[C@@]1(O)C(=O)OCc2c1cc1n(c2=O)Cc2cc3c(N)cccc3nc2-1,n,n,x,n,n,n
O=C(c1cnn(-c2ccccc2)c1-n1cccc1)N1CCN(C2CCCCC2)CC1,n,n,n,n,n,n
CC(=O)Nc1ccc(SCC(=O)c2cc(C)n(-c3ccccc3)c2C)cc1,n,n,n,n,n,n
COc1ccc(OC)c(NC(=O)CCCc2ccccc2)c1,22,n,x,n,n,n
Cc1ccc(/C=C/C(O)=C2/C(=O)N(C)C3(C)CC2c2ccccc2O3)cc1 (configuration not stated),n,n,n,22,n,n
COc1cc(/C=C(\C#N)C(=O)c2ccc(O)c(O)c2)cc(I)c1O,29,n,x,n,40,n
CS(=O)(=O)c1ccc(N)c(SSc2cc(S(C)(=O)=O)ccc2N)c1,87,n,x,83,n,n
Cc1cc(C)c(S(=O)(=O)NCCSCc2ccco2)c(C)c1,24,n,x,n,n,n
COC(=O)CSc1nnc([C@H](Cc2ccccc2)NC(=O)OC(C)(C)C)o1,n,n,n,n,n,n
O=S(=O)([N-]c1nc2ccccc2nc1-[n+]1ccc(-c2ccncc2)cc1)c1ccccc1,22,n,n,n,n,n
CCOC(=O)C(N)CSC1CC(=O)N(CCc2ccccc2)C1=O (configuration not stated),22,n,x,n,n,n
CC(C)(C)c1ccc(-c2nnc3sc(-c4ccccn4)nn23)cc1,22,n,n,n,n,n
O=C(/C=C/c1ccc2ccccc2c1)c1ccoc1,n,n,n,25,n,n
COc1cccc(CCc2nnc(N)s2)c1,23,n,x,n,n,n
Cn1c([N+](=O)[O-])cnc1N1CCN(c2nncs2)C1=O,n,n,x,n,n,n
c1ccc2oc(C3=NNC(=NC4CC4)SC3)cc2c1,35.7,n,n,n,n,n
NC(=O)C1CCN(c2ncc(Br)s2)CC1,22,x,x,x,x,x
CCOc1ccc(CCNC(=O)CCC(=O)N2CCOc3ccccc32)cc1OCC,n,n,x,n,n,n
COP(=O)(OC)c1ccc(NCc2cc(O)ccc2O)cc1,22,n,x,n,n,n
COC(=O)c1cc(C)sc1NC(=O)CSc1ncccn1,22,n,x,n,n,n
